Drawing on article PMC5540273 (PLoS ONE, 2017), this text covers Kd for 33 molecules.

Experiment [1] relates to T1, PIK4CB.
T1 construct: gene PI4KB

The test system of experiment [2] is PDGFRB.
Experiment [3] deals with PDPK1.
Experiment [4] deals with T2, PIP5K2C.
T2 construct: gene PIP4K2C

Experiment [5] relates to PIKFYVE.
Experiment [6] has as its system PIK3CD.
Experiment [7] relates to PIK3CA.
Experiment [8] has as its system PIK3CB.
Experiment [9] relates to NEK5.
Experiment [10] deals with NEK1.
Experiment [11] has as its system T3, PFTK1.
T3 construct: gene CDK14

In experiment [12] the test system is PIK3C2B.
The subject of experiment [13] is PIK3CG.
Experiment [14] relates to PDGFRA.
In experiment [15] the test system is NEK2.
The subject of experiment [16] is PAK6.
The test system of experiment [17] is PIP5K1C.
Experiment [18] relates to PAK3.
The subject of experiment [19] is NEK4.
Experiment [20] relates to NEK3.

SMILES strings stand for the structures. Values joined by “and” are separate entries in the source; they are usually repeats but may differ in a detail not shown here. Equal values may be shown once.
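Note: kd values determined as follow-up on hits from a single-replicate KINOMEscan panel screen.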

For orientation: Kd means a measure of binding affinity in units of concentration. Higher therefore signals lower affinity. `Cc1cc(N2Cc3ccccc3C2)nc(Nc2ccc(S(=O)(=O)N3CCOCC3)cc2)n1.Cl` [GSK1669917] showed a Kd in experiment [1] of over 10000 nM. For the molecule `Fc1cc(Cl)ccc1Nc1ccnc2cc(-c3ccc(CN4CCCCC4)o3)ccc12` [GW560116], the Kd was 210 nM in experiment [2] and over 10000 nM in experiment [3]. Molecule `COc1ccc(Nc2nccc(-c3cccc(NC(=O)c4cc5cc(F)ccc5[nH]4)c3)n2)cc1` [GSK1229782] yielded a Kd in experiment [4] of 1400 nM.

The molecule `Cc1cccc(-c2nc(Nc3ccc4[nH]ncc4c3)c3ccccc3n2)n1` [GW857175] had a Kd in experiment [5] of 700 nM. On to `Cc1ccc(C(=O)Nc2ccc(Nc3ccnc4cc(-c5ccccn5)ccc34)cc2O)cc1.Cl` [GW440146], for which the figures for the Kd in experiment [2] and in experiment [6] were 480 nM and over 10000 nM, respectively. `CS(=O)(=O)c1ccc(-c2c(-c3ncn[nH]3)sc(N3CCOCC3)c2C#N)cc1`: the results for the Kd in experiment [7] and in experiment [8] were 21 nM and 77 nM, respectively.

In turn, `COc1cc(Nc2nccc(N3CCC(NC(=O)Nc4cc(C)ccc4C)C3)n2)cc(OC)c1OC` (stereo not drawn) [GSK1379762] yielded a Kd in [9] of 2300 nM. In [2], `CC(C)(C)c1ccc(C(=O)Nc2cn3cc(-c4cccnc4)ccc3n2)cc1` came in with a Kd of 220 nM. On to `Cc1c(Cn2ccn3c(=O)cc(N4CCOCC4)nc23)cccc1C(F)(F)F` [GSK2289044], for which the Kd is 1.5 nM in experiment [8] and 170 nM in experiment [6].

In turn, `COc1ccc2nc(-c3cccc(C)n3)nc(Nc3ccncc3)c2c1` [GSK204919] gave a Kd in experiment [5] of 1200 nM.

Regarding `Cc1ccc(NC(=O)Nc2cccc(Cl)c2)cc1-c1ccc(C(=O)Nc2ccncc2)cc1` [GSK1398468], in experiment [2], the Kd came out at 50 nM. `CCn1c(-c2ccccn2)nc2cnccc21` [SB-736398]: the Kd in experiment [10] and in experiment [3] was over 10000 nM each time. Turning to `COc1ccc(CNC(=O)NC2CCN(c3ccnc(Nc4cc(OC)c(OC)c(OC)c4)n3)C2)cc1` (stereo not drawn) [GSK1379748], the Kd in [9] was 730 nM; in [4], 600 nM. For the molecule `COc1cc2nccc(Nc3ccc(NC(=O)c4ccc(C)cc4)c(O)c3)c2cc1OC.Cl` [GW440132], the Kd in [11], in [12], in experiment [7] and in [13] was over 10000 nM throughout. As to `CCCc1ccc(S(=O)(=O)NC2CCN(c3ccnc(Nc4ccc(F)cc4)n3)C2)cc1` (stereo not drawn) [GSK1379715], the Kd in experiment [10] and in [3] was over 10000 nM throughout.

`O=C(Nc1ccccc1)Nc1cccc(Oc2ccc3nccn3n2)c1`: the Kd in experiment [14] stood at 3.6 nM; in experiment [2], 1 nM. For the molecule `CSc1nn2c(=O)cc(N3CCOCC3)nc2n1Cc1cccc(C(F)(F)F)c1C` [GSK2363608], the Kd in experiment [15] is over 10000 nM; in experiment [8] it was 0.48 nM and 0.26 nM; in [6] it was 64 nM and 47 nM. `COC(=O)c1c(-c2ccccc2)c2cc(C(=O)O)ccc2c(=O)n1Cc1ccccc1`: binding in experiment [2] was characterised by a dissociation constant (Kd) of 75 nM.

Turning to `CS(=O)(=O)c1ccc(-c2nc3n(c2-c2ccncc2)CCC3)cc1` [SKF-105942], the Kd in experiment [16] and in experiment [1] was over 10000 nM each time. Consider `O=C(Nc1n[nH]c2cc(-c3cccc(F)c3F)ccc12)C1CC1` [SB-733894], for which the Kd in experiment [5] is over 10000 nM.

For `COc1cc2ncn(-c3cc(OCC4CCCO4)c(C(N)=O)s3)c2cc1OC` (stereo not drawn) [GSK204607], binding in experiment [17] was characterised by a dissociation constant (Kd) of 7700 nM. For `O=C1NC(=O)C(N2CCc3ccccc32)=C1c1ccccc1Cl` [SB-373598], the Kd in experiment [18] is over 10000 nM. Consider `O=c1cc(N2CCOCC2)nc2n(Cc3cccc(Cl)c3Cl)ccn12` [GSK2286295], for which the equilibrium dissociation constant (Kd) was 3.5 nM in [8] and 79 nM in experiment [6]. For the molecule `Nc1ncnc2[nH]c(-c3ccccc3)nc12` [AH5015], the Kd in experiment [18] is over 10000 nM. In the case of `Cc1cccc(-c2nc(-c3ccc(S(C)(=O)=O)cc3)sc2-c2ccnc(NCCc3ccccc3)c2)c1`, the Kd in experiment [14] came out at 550 nM; in experiment [2], 68 nM. For the molecule `Cc1ccc(NC(=O)Nc2cc(C(C)(C)C)nn2-c2ccccc2)cc1` [GSK1014915], in experiment [2], the Kd turned out to be 340 nM. On the same count and under the same terms, with `Fc1cc(Cl)ccc1Nc1ccnc2cc(I)ccc12` [GW551191] the figure was 410 nM. `Cn1ccc2ncnc(Oc3ccc(Nc4nc5ccccc5[nH]4)cc3)c21` yielded a Kd in experiment [19] of over 10000 nM. In the case of `CC(=O)Nc1nc2cnc(Nc3cc(NC(=O)c4cccc(CCC#N)c4)ccc3C)nc2s1`, the Kd in experiment [14] and in [2] was over 10000 nM throughout. In experiment [1], `Cl.NC(=O)c1cccc(Nc2nccc(Nc3ccc(Oc4cccc(Cl)c4)c(Cl)c3)n2)c1` [GW659008] registered a Kd of over 10000 nM. Regarding `COC(=O)c1c(-c2ccccc2)c2cc(OC)ccc2c(=O)n1Cc1ccccc1`, the Kd in experiment [2] turned out to be 110 nM. `O=C(O)COc1ncnc2cc(-c3ccc4[nH]ncc4c3)sc12`: binding in [20] was characterised by a dissociation constant (Kd) of 210 nM. For `Cn1ccc2ncnc(Oc3ccc(NC(=O)Nc4ccccc4)cc3)c21`, the Kd in experiment [14] stood at 25 nM; in experiment [2], 16 nM.
